# FLuc counter = qHTS profiling assay for firefly luciferase inhibitor/activator using purifed enzyme and Km concentrations of substrates (counterscreen for miR-21 project) | 360,000 compounds, 6.9% hits | purified FLuc, Km substrates, luminescence inhibition | AID 588342, 2011 | Potency, µM (doses to about 57.5 µM), without a hit: at the highest dose activity change, negative = inhibition, most hits filed as inhibitors;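 further: plate controls were vehicle for no effect and reference inhibitor for full effect; nearly all actives have a fitted effect of over 55% in size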
# Target sequence (P08659 whole entry, looked up): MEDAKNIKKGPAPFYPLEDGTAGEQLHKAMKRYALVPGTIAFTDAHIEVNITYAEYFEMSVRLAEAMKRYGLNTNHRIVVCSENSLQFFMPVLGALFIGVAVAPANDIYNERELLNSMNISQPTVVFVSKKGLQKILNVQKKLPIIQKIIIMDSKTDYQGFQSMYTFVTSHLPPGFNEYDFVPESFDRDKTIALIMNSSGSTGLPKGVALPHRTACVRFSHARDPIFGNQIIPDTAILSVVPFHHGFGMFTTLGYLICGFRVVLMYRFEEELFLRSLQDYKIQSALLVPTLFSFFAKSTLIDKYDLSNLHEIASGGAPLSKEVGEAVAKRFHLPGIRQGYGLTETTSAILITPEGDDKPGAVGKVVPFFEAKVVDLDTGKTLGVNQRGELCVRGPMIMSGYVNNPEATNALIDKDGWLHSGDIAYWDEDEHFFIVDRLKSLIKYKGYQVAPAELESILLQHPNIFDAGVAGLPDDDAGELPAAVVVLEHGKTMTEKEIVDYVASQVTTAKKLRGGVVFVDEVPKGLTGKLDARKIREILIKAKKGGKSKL
#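 Biochemical qHTS of compounds, final roughly 60 µM downward over six points, against 10 nM purified firefly luciferase using Km concentrations of substrates (10 uM D-luciferin, 10 uM ATP) in Tris acetate pH 7.5 buffer; luminescence output.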
# Rab9 promoter act = qHTS Assay for Rab9 Promoter Activators; Huh7 Rab9 promoter-luciferase reporter, luminescence, 24 h; Potency, µM (series often up to 9.22 µM), for the others: at the highest dose activation, negative = inhibition, actives largely listed as activators; 320,000 compounds, 2.8% hits; AID 485297, 2010; further: % of control where 0% means no effect; nearly all actives have a fitted effect of over 60% in size
#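 Cells were plated at 1500 per well in reduced-serum medium with 10% FBS and left 2 h. Compound in DMSO was then added for 24 h at 37 °C. Reporter signal was read by luminescence after 10 min with luciferase detection reagent.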
# KinaseGlo FLuc = Counterscreen for Luciferase (Kinase-Glo TM) Inhibition | Luciferin 4-monooxygenase (Photuris pensylvanica), Q27757 | Potency, µM (top dose mostly 38.3 µM), inactives show top-dose activity change, negative = inhibition, hits mostly inhibitors | AID 1379, 2008 | 200,000 compounds, 0.28% hits | Kinase-Glo luciferase, ATP luminescence, 8 min; further: on the % scale 0 is the no-effect control and ±100 the full control effect; nearly all actives have a fitted effect of over 60% in size
#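 Kinase-Glo luciferase light output from ATP and luciferin was measured with 10 uM ATP, within the enzyme's linear range. Buffer: 50 mM imidazole pH 7.2, 50 mM KCl, 7 mM MgCl2, 0.01% Tween 20, 0.05% BSA; luminescence read after 8 min at ambient temperature.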
# NPC1 prom act = qHTS Assay for NPC1 Promoter Activators; Huh7 NPC1 promoter luciferase reporter, 24 h; Potency, µM (titrated, usually from 9.22 µM), for inactives: at the highest dose activation, actives largely listed as activators; 320,000 compounds, 2.4% hits; AID 485313, 2010; further: % of control where 0% means no effect; nearly all actives have a fitted effect of over 60% in size
#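 Cells: Huh7 expressing luciferase under the NPC1 promoter, 1500/well. Seeded 2 h, compound added, incubated 24 h at 37 °C. Luciferase reagent, 10 min ambient, then luminescence.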
# SMN2 splice up = qHTS Assay for Enhancers of SMN2 Splice Variant Expression; HEK293 SMN2-luciferase splicing reporter, luminescence, 30-36 h; Potency, µM (highest dose often 46.1 µM), for the others: at the top dose activity change, positive = activation, hits mostly activators; 210,000 compounds, 2.8% hits; AID 1458, 2008; further: % of control where 0% means no effect; nearly all actives have a fitted effect of over 55% in size
#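 HEK293 cells carry an SMN2 […]–luciferase reporter in which exon 7 inclusion puts luciferase in frame. Cells were plated 10-12 h before compound addition, then incubated 30-36 h at 37C. ONE-Glo luminescence was read; sodium butyrate at 4.5 mM final served as control.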
# ELG1 genotoxic = qHTS screen for small molecules that induce genotoxicity in human embryonic kidney (HEK293T) cells expressing luciferase-tagged ELG1; AID 504466, 2011; HEK293T ELG1-luciferase reporter, luminescence, 16 h; Potency, µM (titrated, usually from 46 µM), for inactives: top-dose activity change, positive = activation, most hits filed as activators; 330,000 compounds, 1.3% hits; further: % of control where 0% means no effect; nearly all actives have a fitted effect of over 60% in size
#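 Reporter readout depends on ELG1 protein level, which increases with genetic stress. After 16 hr compound exposure at 37 °C, luciferase activity was quantified using ONE-Glo.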
# Starred values were filed as active, the others as inactive; ? = inconclusive; · = not tested or not shown; [ ] = remark or other dose. Most compounds without a hit are left out; they make up all but 7.5% or so of the library. The call rests on the fitted dose curve; in most records, active means well fitted curve in the direction sought with a large enough effect; inconclusive means small, poorly fitted or top-dose-only effect, or another doubt; inactive means no such curve, though single readings can be large; an effect the other way counts as inactive or inconclusive. Potency means the concentration at half of the fitted maximal effect.
SMILES,FLuc counter,Rab9 promoter act,KinaseGlo FLuc,NPC1 prom act,SMN2 splice up,ELG1 genotoxic
CN(C)S(=O)(=O)c1ccc(-c2cn3ccccc3n2)cc1,5.4µM*,2.5µM*,-23%,?,?,5.8µM*
O=c1oc2ccccc2cc1-c1nc2c(s1)CCCC2,0.15µM*,0.4µM*,11µM*,?,1µM*,?
CC(=O)NS(=O)(=O)c1ccc(NC(=O)c2cc(-c3ccc(C)cc3)nc3ccccc23)cc1,8.5µM*,16%,3%,0%,18%,10%
COc1cc(C(=O)OCC(=O)Nc2ccc(SC(F)F)cc2)cc(OC)c1OC,1%,-8%,1%,-2%,-99%,-1%
COCC(C)n1c(C)cc(C(=O)COC(=O)c2n[nH]c3ccccc23)c1C (stereo unspecified),3µM*,0.63µM*,-7%,1µM*,-9%,?
CCOC(=O)CSc1nc2sc3c(c2c(=O)n1C1CCCCC1)CCN(C)C3,-4%,-3%,0%,-3%,7%,-1%
N#Cc1c(NC(=O)c2ccc([N+](=O)[O-])o2)sc2c1CCC2,4.8µM*,1.6µM*,·,1.6µM*,·,?
Cc1cc(C)nc(Nc2ccc(N3CCOCC3)cc2)n1,?,10%,-2%,17%,-3%,12%
COC(=O)c1ccccc1NC(=O)C1CCCCC1C(=O)O (stereo unspecified),2%,-2%,0%,-5%,-15%,-12%
Cc1ccc(NC(=O)Nc2ccc3nc(N4CCN(C)CC4)cc(C)c3c2)cc1C,-15%,·,·,·,·,·
COc1ccc(-c2nnc(SCC(=O)N3CCOCC3)o2)cc1,21µM*,4.5µM*,4%,?,14µM*,21µM*
COc1ccc2cc(-c3nc4ccccc4n3C)c(=O)oc2c1,5.4µM*,1.3µM*,1%,2µM*,13µM*,?
Cc1nnc(SCC(=O)Nc2nnc(-c3ccccc3)o2)s1,19µM*,2%,·,2%,·,6%
C1=C(CCNc2ncnc3c2[nH]c2ccccc23)CCCC1,19µM*,-33%,1%,-28%,-43%,6%
COc1ccc2cc(-c3ccn[nH]3)ccc2c1,1.3µM*,1.8µM*,·,2.2µM*,·,5.8µM*
COC(=O)Cn1ncc2c3ccccc3n(Cc3ccccc3)c2c1=O,-1%,-4%,21%,-1%,6%,-7%
COCCCn1c(=O)c2ccccc2n(Cc2cc(C(=O)OC)ccc2OC)c1=O,-4%,-4%,·,0%,·,1%
CNC(=O)C1CCC(Cn2c(=O)c3sccc3n(CC(=O)NCc3ccc(F)cc3)c2=O)CC1 (stereo unspecified),3%,·,·,·,·,·
Cc1ccc(C(=O)/C=C/c2ccc(F)cc2)o1,1.5µM*,10%,-9%,3%,4%,?
O=C(CNc1cccc2ccccc12)N/N=C/c1ccc(C(=O)O)cc1,-18%,10%,-1%,2%,-5%,0%
COCCn1c(SCc2nc3ccccc3s2)nc2ccccc21,12µM*,3.5µM*,-1%,?,10%,?
COc1ccc(CCC(=O)N2c3ccccc3CC2C)cc1 (stereo unspecified),?,22%,0%,24%,39%,?
O=C(/C=C/c1ccnc2ccccc12)c1cccs1,0.067µM*,0.32µM*,13µM*,0.56µM*,7.1µM*,?
O=[N+]([O-])c1ccc(N2CCOCC2)cc1O,-2%,1%,·,-2%,·,0%
COc1ccc2c(c1)c(=O)oc1cc(OCC(=O)NCC3CCC(C(=O)O)CC3)ccc12 (stereo unspecified),11µM*,1%,·,11%,·,11%
SMILES,FLuc counter,Rab9 promoter act,KinaseGlo FLuc,NPC1 prom act,SMN2 splice up,ELG1 genotoxic
C=CCn1c(C)cc(C(=O)Cn2nc(C(=O)O)c3ccccc3c2=O)c1C,0.48µM*,?,-2%,?,11µM*,?
Clc1ccc(N2CCN(c3ncnc4c3cnn4-c3ccccc3)CC2)cc1Cl,-2%,·,·,·,·,·
CC(C)n1c(SCC(=O)Nc2ccc(N3CCOCC3)cc2)nnc1-c1ccco1,?,0%,·,7%,·,-4%
COc1ccc2c(c1OC)C(=O)N1N=C(c3ccc(O)cc3)CC21 (stereo unspecified),?,11%,1%,1%,5%,0%
Cc1c(NCc2cc(Cl)cc(Cl)c2O)c(=O)n(-c2ccccc2)n1C,0%,2%,-2%,0%,-15%,-5%
Cc1cccc(NC(=O)c2ccc3ccccc3n2)c1C,0.85µM*,?,-7%,?,13µM*,?
Cc1ccc(N2NC(=O)/C(=C/c3ccc(-c4ccc(Cl)c(C(=O)O)c4)o3)C2=O)cc1C,17µM*,0%,·,-6%,·,0%
C[C@@H](C(=O)Nc1ccc2c(c1)OCCO2)n1nnc2ccccc2c1=O,8.5µM*,3.5µM*,·,3.5µM*,·,?
Cc1c(N=Nc2ccc(O)cc2)c(=O)n(-c2ccccc2)n1C,-12%,6%,-4%,11%,16%,8%
Cc1ccc(C2CC(=O)Nc3cc4c(cc32)OCCO4)cc1Br (stereo unspecified),-15%,·,·,·,-2%,·
Cc1ccc(NC(=O)CN2C(=O)COc3ccc(S(=O)(=O)NC4CCCC4)cc32)c(Cl)c1,2%,·,·,·,·,·
Cc1c(C(=O)N(C)c2ccccc2)sc2nc(-c3ccc(F)cc3)cn12,17µM*,·,·,·,·,·
O=C(Nc1cnn(Cc2ccc(F)cc2)c1)c1noc2c1CCCC2,15µM*,4µM*,0%,?,-10%,?
O=C(NNc1nc2cc3c(cc2s1)OCO3)c1ccc(F)cc1,?,13%,1%,3%,20%,-3%
COc1ccc(/C=C/C(=O)NC(=S)Nc2ccccn2)cc1,?,0.89µM*,·,1.3µM*,·,?
CC(=O)Nc1cccc(C(=O)NCCc2ccco2)c1,?,?,·,?,·,23µM*
Cc1ccc(-n2ncc3c(NCCO)ncnc32)cc1Cl,6µM*,·,·,·,·,·
C/C=N/NC(=O)CCNC(=O)c1ccccc1,3%,-4%,1%,3%,0%,-2%
COc1ccc(C(=O)CN2Cc3ccccc3C2=N)cc1,11µM*,2.5µM*,·,4µM*,·,2.6µM*
CCCCNC(=O)C1CCN(S(=O)(=O)c2c(C)noc2/C=C\c2ccc(OC)cc2)CC1,1%,-2%,-1%,-2%,0%,10%
Cc1ccc(Nc2cc(C)nc(-c3ccccc3O)n2)cc1,24µM*,18%,-2%,14%,-14%,?
CC(=O)Nc1ccc(S(=O)(=O)NCC(=O)OCC(=O)N2CCCCCC2)cc1,1%,-2%,·,0%,·,0%
Cc1ccc(CNC(=O)[C@H](C)[C@@H]2C[C@@]2(C)[C@@H](NC(=O)OCc2ccccc2)c2ccccc2)c(F)c1F,·,·,-1%,·,-10%,·
